PubChem BioAssay AID720648 (The Scripps Research Institute Molecular Screening Center, 2013)
“And” between values parts separate entries of the source, which are not always exact repeats. Equal entries are not always repeated. In all, about 370,000 compounds went through this assay and about 3,100 (0.84%) were called active.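 The calls were made as follows: active = inhibition above the mean of compounds lying between control limits plus 3 SD, set per campaign (cut at about 8.5% in these data); inactive = the rest.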 Many of the other results were omitted from the sample, so actives are more common in it than they were. The source holds several records for some structures; these can differ, active in one and inactive in another.

Each compound was assayed against Disintegrin and metalloproteinase domain-containing protein 17 (Homo sapiens) (UniProt P78536) (assay: inhibition of ADAM17 peptide cleavage – biochemical, QFRET, primary screen (AID 720648;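 also: 0% = DMSO-only wells as the low control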)). Settings: recombinant ADAM17, EDANS/DABCYL FRET peptide cleavage; at 6.95 µM; stronger effect = higher value.
Disintegrin and metalloproteinase domain-containing protein 17 (Homo sapiens), sequence (P78536 215-824 limits assumed): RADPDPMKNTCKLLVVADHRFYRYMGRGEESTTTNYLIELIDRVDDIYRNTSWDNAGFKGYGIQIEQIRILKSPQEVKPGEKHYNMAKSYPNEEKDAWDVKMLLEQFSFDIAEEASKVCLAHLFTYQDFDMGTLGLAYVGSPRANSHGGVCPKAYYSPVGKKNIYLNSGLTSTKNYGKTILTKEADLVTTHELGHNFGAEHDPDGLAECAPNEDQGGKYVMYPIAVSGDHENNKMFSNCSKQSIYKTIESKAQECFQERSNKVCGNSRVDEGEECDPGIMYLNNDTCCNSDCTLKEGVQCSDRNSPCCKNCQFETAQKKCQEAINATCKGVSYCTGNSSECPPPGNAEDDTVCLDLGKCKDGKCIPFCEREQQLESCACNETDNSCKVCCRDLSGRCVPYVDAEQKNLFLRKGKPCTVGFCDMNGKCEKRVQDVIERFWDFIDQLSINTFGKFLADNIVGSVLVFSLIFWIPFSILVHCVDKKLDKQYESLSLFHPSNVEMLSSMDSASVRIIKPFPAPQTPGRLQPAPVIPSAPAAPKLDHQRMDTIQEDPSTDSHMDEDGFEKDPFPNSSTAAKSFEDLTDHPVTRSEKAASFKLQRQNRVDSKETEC
COC(=O)C1CN(Cc2cn(Cc3ccc(F)cc3)nn2)CCS(=O)(=O)N1Cc1ccc(Cl)cc1 (stereo not drawn) was tested, and the inhibition was 1.41% (inactive). With Oc1ccc(/C=C/c2c(F)cccc2F)c2cccnc12 the inhibition was -0.42% (inactive). For COCCCNC(=O)C[C@H]1C[C@@]2(C(=O)OC)C(=C[C@H](C(C)(C)C)O[C@@H]2C)N(Cc2ccc(Cl)cc2Cl)C1=O, the inhibition was 3.29% (inactive). For CCOC(=O)[C@]12CCCCC/C=C\1N(Cc1ccc(OC)cc1)C(=O)[C@H]2CC(=O)N1CCOCC1, the inhibition was -0.25% (inactive). With O=C1CC[C@@H](COc2ccc3[nH]cc(-c4ccccc4)c3c2-c2ccccc2)N1 the inhibition was -1.86% (inactive). Cc1cc(C)c(C#N)c(SCc2ccc3c(c2)OCO3)n1 was tested, and the inhibition was -0.68% (inactive). CNC(=O)C[C@H]1C(=O)N(c2ccc(OC)cc2)C[C@@H]1Cc1ccccc1 was tested, and the inhibition was -1.23% (inactive). In the case of O=C(Nc1ccc(C(=O)NCc2ccccc2Cl)cc1)C1=CSCCO1, the inhibition is reported as 10.3% (active). In the case of CCC(=O)OCc1c(C(F)(F)F)nn(C)c1Oc1cccc(C(F)(F)F)c1, the inhibition is reported as -2.77% (inactive). With CCN1C(=O)[C@H]2[C@@H](c3ccc(C)cc3)N3C(=O)N(c4cccc(Br)c4)C(=O)[C@@]3(CC)[C@H]2C1=O the inhibition was 1.14% (inactive). With COc1ccc(CC(N)c2csc(NC(=O)Nc3ccc(C(C)C)cc3)n2)cc1 (stereo not drawn) the inhibition was 2.77% (inactive). For CCOc1ccc(N2C(=O)CC(N(CCc3ccc(OC)c(OC)c3)C(=S)Nc3ccccc3)C2=O)cc1 (stereo not drawn), the inhibition was 9.32% (active) and 1.43% (inactive). In the case of O=S1(=O)c2ccc(Br)cc2OC[C@H](Cc2ccccc2)N1Cc1cn(Cc2ccccc2)nn1, the inhibition is reported as -10.2% (inactive). In the case of CC(c1c[nH]c2ccccc12)c1c(-c2ccccc2)n(C)c2ccccc12 (stereo not drawn), the inhibition is reported as -2.38% (inactive). In the case of COc1ccc(CN2C/C(=C/c3ccccc3)N3C(=O)C[C@@H](c4ccccc4)N=C23)c(OC)c1, the inhibition is reported as 4.01% (inactive). With COc1cccc2c(O)cc(=O)n(C)c12 the inhibition was -4.7% (inactive). COc1ccc(-c2cc(C3CCN(c4ncccc4[N+](=O)[O-])CC3)[nH]n2)cc1 was tested, and the inhibition was 9.29% (active). Cc1ccc(OCCOCCOc2ccc(Br)cc2/C=N\NC(=O)c2ccncc2)cc1 was tested, and the inhibition was 10% (active). In the case of C=CCN1C(=O)[C@H](CC(=O)N2CCN(C(=O)OCC)CC2)[C@@]2(C(=O)OCC)CCCC=C12, the inhibition is reported as -4.33% (inactive). For O=c1c2ccccc2ccc2ccc(P(=O)(O)O)cc12, the inhibition was -16.1% (inactive). With Cc1ccc(CN2CCCCC(NC(=O)C3CCCCC3)C2=O)cc1 (stereo not drawn) the inhibition was 1.84% (inactive). In the case of N#C/C(=C/c1ccc(N2CCCCC2)o1)C(=O)NCCc1c[nH]c2ccccc12, the inhibition is reported as 15.4% (active). In the case of CC(C)N(C(=O)[C@H]1C[C@H](CC(=O)NC(C)(C)C)C(=O)N2CCc3c([nH]c4ccc(Cl)cc34)[C@]12C)C(C)C, the inhibition is reported as 8.65% (active). CCCCN1CCN(C(=O)c2ccc3c(c2)NC(=O)C(C)(C)O3)CC1 was tested, and the inhibition was 1.41% (inactive). CC(CCN1CCC(C(O)(c2ccccc2)c2ccccc2)CC1)Oc1ccc([N+](=O)[O-])cc1Cl (stereo not drawn) was tested, and the inhibition was 6.8% (inactive). With O=C(Nc1cc(-c2ccccc2)nn1-c1ccccc1F)c1ccc([N+](=O)[O-])cc1 the inhibition was 2.52% (inactive). For O=C(CSc1nc2[nH]c(=O)[nH]c(=O)c2s1)Nc1cccc(F)c1, the inhibition was -3.92% (inactive). FC(F)(F)c1cccc(NC(=S)OC2CCC23CCC(c2ccccc2)CC3)c1 (stereo not drawn) was tested, and the inhibition was 4.59% (inactive). In the case of Clc1ccc(-n2c(SC/C=C/c3ccccc3)nnc2-c2ccco2)cc1, the inhibition is reported as 8.36% (inactive). Cc1c[nH]c2cccc(-c3ccc(Cl)cc3)c12 was tested, and the inhibition was -9.67% (inactive). O=[N+]([O-])c1ccc(N2CCN(S(=O)(=O)c3ccc4ccccc4c3)CC2)cc1NCc1ccco1 was tested, and the inhibition was -3.62% (inactive). With Cc1cc(NC(=O)CSCC(=O)NC(C)c2ccccc2)no1 (stereo not drawn) the inhibition was -2.03% (inactive). With CNC(=S)N/N=C/c1ccc(OCc2ccccc2)c(Br)c1 the inhibition was -1.43% (inactive). O=C(Nn1c(SCc2ccc([N+](=O)[O-])cc2)nc2ccccc2c1=O)c1ccc(F)cc1 was tested, and the inhibition was 8.99% (active). For N/C(Cc1ccc([N+](=O)[O-])cc1)=N\OC(=O)C1CCCCC1, the inhibition was -3.25% (inactive). COC(=O)N(C)C[C@@H]1OCc2cnnn2CCCC(=O)N([C@@H](C)CO)C[C@@H]1C was tested, and the inhibition was 8.71% (active). N#Cc1cccc(C(=O)NCC2CCN(C(=O)C(=O)c3cc4ccccc4o3)CC2)c1 was tested, and the inhibition was -3.28% (inactive). In the case of O=C(Nc1ccc(Br)cc1)OCCN1C(=O)CCC12CCC(c1ccccc1)CC2 (stereo not drawn), the inhibition is reported as -0.94% (inactive). For CC(C)C(C#CC1CC1)N(Cc1ccc2c(c1)OCO2)C(N)=NC(=O)/C=C/c1cccc(C(F)(F)F)c1 (stereo not drawn), the inhibition was -3.71% (inactive). In the case of Cc1ccccc1NC(=O)Cn1nnc(-c2ccccc2F)n1, the inhibition is reported as 1.5% (inactive). O=C(C1CCCN1S(=O)(=O)c1ccccc1)N1CCc2ccccc2C1 (stereo not drawn) was tested, and the inhibition was 1.33% (inactive). For COC1=C[C@H](C(=O)NCCNC(C)=O)[C@H](C)[C@@H](c2ccccc2)CC1=O, the inhibition was -1.19% (inactive). CCOC(=O)[C@@]12CN(C(=O)OC(C)(C)C)CC=C1N(Cc1ccc(OC)cc1)C(=O)[C@H]2CC(=O)NCc1ccc(OC)c(OC)c1 was tested, and the inhibition was 1.15% (inactive). For Nc1[nH]c(/C=C2/CCCCC2n2[nH]c(=O)n(-c3ccccc3)c2=O)c(Cc2ccccc2)[n+]1Cc1ccccc1 (stereo not drawn), the inhibition was -3.48% (inactive). With Cc1cc(C)cc(NC(=S)NCCc2c[nH]c3ccccc23)c1 the inhibition was 16.1% (active). For CCOc1ccc(-n2c(SCC(=O)Nc3cc(C)c(NC(=O)c4ccccc4)cc3OC)nnc2-c2cccc(Cl)c2)cc1, the inhibition was 6.75% (inactive). In the case of Cc1cccc(N2C(=O)N3[C@H](c4ccc(F)cc4)[C@@H]4C(=O)N(C5CCCCC5)C(=O)[C@@H]4[C@]3(Cc3ccccc3)C2=O)c1, the inhibition is reported as 1.18% (inactive). With CN(C)c1ccc(NC(=O)NC2CCCCN(Cc3ccc(Cl)cc3)C2=O)cc1 (stereo not drawn) the inhibition was 8.69% (active). With Cc1cc(Nc2ccccc2)n(C(=O)c2ccc(N)cc2)n1 the inhibition was 8.62% (active). With CCC(C)[C@@H](C(=O)OC)N(CCc1cn(Cc2ccccc2)nn1)S(=O)(=O)c1ccccc1Br (stereo partly drawn) the inhibition was 6.37% (inactive). For O=C(C1=C[C@H](c2ccc(C(F)(F)F)cc2)C[C@H](OCc2ccc(CO)cc2)O1)N1CCN(Cc2ccccc2)CC1, the inhibition was 5.72% (inactive). For Cn1nc(C(F)(F)F)c(C(=O)Nc2cccc(C(F)(F)F)c2)c1SCc1ccc(Cl)cc1, the inhibition was 19.8% (active). In the case of O=C(CSc1nc2ccc(Nc3nc(N4CCOCC4)nc(N4CCOCC4)n3)cc2s1)NCc1ccco1, the inhibition is reported as -1.45% (inactive). For CC(C)CNc1cccc2c1S(=O)(=O)N(Cc1cn(Cc3ccccc3C(F)(F)F)nn1)Cc1ccccc1O2, the inhibition was -9.08% (inactive). With Cc1cc(C)cc(OCC(=O)O/N=C(\N)Cc2ccc([N+](=O)[O-])cc2)c1 the inhibition was 3.53% (inactive). CC(CCN1CCC(C(O)(c2ccccc2)c2ccccc2)CC1)Oc1ccc(C(F)(F)F)cc1 (stereo not drawn) was tested, and the inhibition was 3.8% (inactive). In the case of COC(=O)[C@]12C[C@H](CC(=O)N3CCN(C(=O)C4CC4)CC3)C(=O)N(CCC3=CCCCC3)C1=C[C@H](C(C)C)O[C@@H]2C1CC1, the inhibition is reported as -8.05% (inactive). In the case of CCC(=O)c1c(CC)c2n3c1=CC[C@H]3CC(Br)C=2 (stereo partly drawn), the inhibition is reported as -4.68% (inactive). For COc1ccc(NC(=O)COC(=O)CNC(=O)C2CCCCC2)cc1, the inhibition was -0.83% (inactive). In the case of COc1ccc(C(=O)Nc2ccc3nc(N4CCCCC4)cc(C)c3c2)cc1OC, the inhibition is reported as -7.57% (inactive). CC(C)C(=O)Nc1cccc(NC(=S)NC(=O)C(c2ccccc2)c2ccccc2)c1 was tested, and the inhibition was 9.39% (active). For COC(=O)[C@]12C[C@H](CC(=O)NCc3ccccc3)C(=O)N(CCC3=CCCCC3)C1=C[C@H](C(C)C)O[C@@H]2C1CC1, the inhibition was 6.48% (inactive). Cc1ccccc1CN1CCCCC(NC(=O)c2cccc(C#N)c2)C1=O (stereo not drawn) was tested, and the inhibition was -3.86% (inactive). With COc1cccc(Cn2cc(COC(=O)Nc3ccc(F)cc3)nn2)c1 the inhibition was -1.05% (inactive). With CC(=O)Nc1nc2ncccn2c1-c1ccc(C(F)(F)F)cc1 the inhibition was -266% (inactive). For Cc1ccc(NC(=S)NNC(=O)CSc2nnc(SCc3ccccc3Cl)s2)cc1, the inhibition was 9.53% (active). O=C(c1ccccc1)N1CCN(c2ccc([N+](=O)[O-])c(NCc3ccco3)c2)CC1 was tested, and the inhibition was 9.15% (active). In the case of COc1ccc(C(=O)OCCN2CCN(C3CN(Cc4cn(Cc5ccccc5F)nn4)S(=O)(=O)C3)CC2)cc1OC (stereo not drawn), the inhibition is reported as -4.52% (inactive). In the case of CN1C(=O)c2cc(NS(C)(=O)=O)ccc2OC[C@@H]2O[C@@H](CC(=O)NCc3ccc(-c4ccccc4)cc3)CC[C@H]21, the inhibition is reported as -3.9% (inactive). O=C(COC(=O)c1ccc(NS(=O)(=O)c2cccs2)cc1O)Nc1ccc(F)cc1 was tested, and the inhibition was 8.44% (inactive). With C=CS(=O)(=O)N(Cc1nnn(Cc2ccccc2)c1Br)[C@H](C(=O)OC)C(C)C the inhibition was 2.02% (inactive). For O=C1[C@H]2[C@@H](c3ccc(Cl)cc3)N3C(=O)N(c4cccc(F)c4)C(=O)[C@@]3(Cc3ccccc3)[C@H]2C(=O)N1C1CCCCC1, the inhibition was -3.52% (inactive). In the case of Cc1cc(NC(=O)c2ccccc2C)no1, the inhibition is reported as -1.75% (inactive). With C/C(Cl)=C\Cn1c(Nc2cccc(C)c2)nc2c1c(=O)n(C)c(=O)n2C the inhibition was 1.3% (inactive). In the case of Cc1ccc(OCCOc2cccc(/C=N/NC(N)=O)c2)cc1, the inhibition is reported as -1.45% (inactive). O=C(NCCCn1ccnc1)Nc1ccc(Cl)cc1Cl was tested, and the inhibition was -2.99% (inactive). In the case of COc1ccc2c(c1)CN1CN(CCc3ccccc3)S(=O)(=O)CC21 (stereo not drawn), the inhibition is reported as -6.46% (inactive). FC(F)(F)c1cccc(Cn2ccc3ccc(-c4ccc5ccn(Cc6ccccc6)c5c4)cc32)c1 was tested, and the inhibition was -14.4% (inactive). COC(=O)c1c(C)[nH]c(C(=O)/C=C/c2ccc(Cl)cc2)c1C was tested, and the inhibition was 9.17% (active). In the case of Cc1ccc(/C=N/NC(=O)CSc2nc3ccccc3o2)cc1, the inhibition is reported as 10.3% (active). With Cn1c(=O)c2sccc2n(Cc2ccc(Br)cc2)c1=O the inhibition was 0.1% (inactive). O=C(CN1CCN(c2ncc(C(F)(F)F)cc2Cl)CC1)Nc1ccc2c(c1)OCO2 was tested, and the inhibition was -4.94% (inactive). C=C(C)C#CC(Cc1ccccc1)N(CC1CC1)/C(N)=N/C(=O)OCc1ccccc1 (stereo not drawn) was tested, and the inhibition was -26.4% (inactive).
